The results in this text go back to PubChem BioAssay (NCATS).

The nature of test [1]: Cell Viability - LYMP2-001 (AID 921; active = well fitted curve in the direction sought with a large enough effect; an effect the other way counts as inactive or inconclusive;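 also: 0% = DMSO only and full inhibition = tetraoctylammonium bromide control wells; nearly all actives have a fitted effect of over 70% in size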). Put shortly: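 Human lymphoblastoid LYMP2-001 cells, 2500 per well, in complete medium, treated 24 h at 37 C. Viability from cellular ATP by CellTiter-Glo luminescence; AC50 from Hill-equation fits of qHTS concentration-response.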
Test [2] in a line: Cell Viability - LYMP2-002 (AID 977; active = well fitted curve in the direction sought with a large enough effect; an effect the other way counts as inactive or inconclusive;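 also: compound exposure lasted 24 h at 37 °C; plate controls were DMSO only for no effect and 92 µM tetraoctylammonium bromide for full effect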). Put shortly:
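Human lymphoblastoid cells (2500/well) in complete medium were preincubated 5 hr at 37 C, then exposed to compounds for 24 hr at 37 C. Intracellular ATP was read by CellTiter-Glo luminescence; AC50 came from Hill-equation concentration-response fits.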

The target of test [3] is Estrogen receptor (Homo sapiens) (UniProt P03372). Put plainly: qHTS assay for small molecule antagonists of estrogen receptor alpha signaling (AID 588513; active = well fitted curve in the direction sought with a large enough effect in the signal ratio, with a control signal flat, not every such curve was filed as active; the % refers to the signal ratio; also: % is scaled to controls: 0 for no effect and ±100 for the full control effect). Put shortly: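 ER-alpha-UAS-bla GripTite HEK 293 cells in 2% charcoal/dextran-treated FBS medium; compounds titrated (1:2, duplicate), then stimulated with 0.5 nM 17-beta-estradiol for 18 h at 37C. CCF4 beta-lactamase fluorescence; Hill-fit IC50 and efficacy.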

For test [4] the target is unchanged. Put plainly: qHTS assay for small molecule agonists of estrogen receptor alpha signaling (AID 588514).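 Also: 0% = vehicle only and 100% = reference agonist; nearly all actives have a fitted effect of over 70% in size.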 Put shortly:
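Fluorescence from CCF4 cleavage reports ER-alpha-driven beta-lactamase expression in HEK 293 cells treated 18 hrs at 37 C. Data normalized to 17-beta-estradiol (20 nM) and DMSO, fitted to Hill equation.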

Test [5] addresses Glucocorticoid receptor (Homo sapiens) (UniProt P04150). Put plainly: qHTS assay for small molecule agonists of glucocorticoid receptor signaling (AID 588532; active = well fitted curve in the direction sought with a large enough effect in the signal ratio, with a control signal flat; the % refers to the signal ratio;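 also: 100% = dexamethasone at 0.1 µM and 0% = DMSO only wells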). As to conditions: HeLa MMTV-bla, beta-lactamase ratio, agonist, 18 h; stronger effect = higher value; percent of dexamethasone control, DMSO zero. In a few lines: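 Using MMTV-bla HeLa cells in medium with 1% stripped FBS and 25 mM HEPES, compounds were titrated and incubated overnight-length (18 h). Beta-lactamase cleavage of CCF4 was quantified by dual-emission fluorescence.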
(In general: Quantitative high-throughput screening tests each substance at several concentrations.)

Test [6] in a line: qHTS assay for small molecule agonists of the antioxidant response element (ARE) signaling pathway (AID 651741; active = well fitted activation curve with a large enough effect in the signal ratio; the % refers to the signal ratio; also: potency is read from the fitted curve at half-maximal effect; as to activation: % of control where 0% means no effect). Put shortly: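 Agonist activity is measured as ARE-driven beta-lactamase expression in a stable HepG2 reporter line, using 16 h compound treatment at 37 C and a FRET substrate fluorescence readout after 2 h.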
The nature of test [7]: qHTS assay for small molecule disruptors of the mitochondrial membrane potential - 5 hr assay (AID 651755). Also: nearly all actives have a fitted effect of over 40% in size. Also: potency is read from the fitted curve at half-maximal effect. In a few lines:
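Membrane-potential dye readout: red aggregate (540 ex/590 em) versus green monomer (490 ex/535 em) fluorescence after 30 min dye loading, following 5 hr compound exposure at 37C of overnight-plated HepG2 cells.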

The nature of test [8]: MultiTox-Fluor Cytotoxicity Assay - LYMP1-001 - Live Cells (AID 947; active = well fitted curve in the direction sought with a large enough effect; an effect the other way counts as inactive or inconclusive;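 also: 0% = DMSO only and full inhibition = tetraoctylammonium bromide control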).
Test [9] in a line: Cell Viability - LYMP2-004 (AID 966; active = well fitted curve in the direction sought with a large enough effect; an effect the other way counts as inactive or inconclusive;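 also: plate controls were DMSO only for no effect and tetraoctylammonium bromide control for full effect; nearly all actives have a fitted effect of over 65% in size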). In a few lines:
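Viable-cell number estimated from ATP luminescence (CellTiter-Glo) in 2500 human lymphoblastoid cells/well after 24 hr at 37 C with compound. AC50 fitted to the standard Hill equation.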

The target of test [10] is Bile acid receptor (Homo sapiens) (UniProt Q96RI1). Put plainly: qHTS assay for small molecule antagonists of farnesoid X receptor signaling (AID 588526). Also: % is scaled to controls: 0 for no effect and ±100 for the full control effect. Put shortly:
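Beta-lactamase reporter antagonist mode: HEK293T FXR-UAS-bla cells, titrated compound, CDCA stimulation, 16 h 37 C, CCF4 dye 2 h RT. Data normalized to CDCA 50 uM and DMSO; Hill-fit IC50.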

For test [11] the target is unchanged. Put plainly: qHTS assay for small molecule agonists of farnesoid X receptor signaling (AID 588527).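 Also: 0% = vehicle basal and 100% = reference agonist.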 As to conditions: HEK293T FXR-UAS-bla, beta-lactamase ratio, 16 h; stronger effect = higher value. Put shortly:
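Agonist-mode beta-lactamase reporter in GeneBLAzer FXR-UAS-bla HEK293T cells, titration up to 92 uM, 16 h exposure at 37 C, CCF4 fluorescence. Response scaled to DMSO (0%) and 100 uM chenodeoxycholic acid (100%), then Hill-fitted for EC50 and efficacy.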

In test [12] the target is Peroxisome proliferator-activated receptor gamma (Homo sapiens) (UniProt P37231). Put plainly: qHTS assay for small molecule antagonists of peroxisome proliferator-activated receptor gamma signaling (AID 588537; active = well fitted inhibition curve with a large enough effect in the signal ratio, with a control signal flat, not every such curve was filed as active; the % refers to the signal ratio;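 also: reporter cells co-stimulated with 50 nM rosiglitazone agonist during compound treatment; % of control where 0% means no effect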). Put shortly:
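Cell-based beta-lactamase assay; GW9662 served as the antagonist control. Stimulation used rosiglitazone, final 50 nM, 16 h, 37 C.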

Test [13] addresses Vitamin D3 receptor (Homo sapiens) (UniProt P11473). Put plainly: qHTS assay for small molecule antagonists of vitamin D receptor signaling (AID 588541).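 Also: receptor activated by calcitriol during compound treatment; % is scaled to controls: 0 for no effect and ±100 for the full control effect.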 In a few lines:
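Antagonist-mode beta-lactamase reporter assay: HEK293T VDR-UAS-bla cells were exposed to titrated compound alongside 1-alpha,25-dihydroxyvitamin D3 at 3 nM final for 16 h. Values were normalized to the 50 nM agonist control and DMSO basal, with IC50 and efficacy from Hill equation fits.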

Test [14] can be described thus: qHTS assay for small molecule disruptors of the mitochondrial membrane potential - 1 hr assay (AID 651754). Also: nearly all actives have a fitted effect of over 35% in size. Also: potency is read from the fitted curve at half-maximal effect. Put shortly: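 In this qHTS format, a 1 hr compound treatment of HepG2 cells precedes Mito-MPS staining, and membrane potential is judged from aggregate (red) against monomer (green) fluorescence intensity.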
The nature of test [15]: Cell Viability - Jurkat (AID 426;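 active = dose-dependent loss of cell ATP signal giving a full or clear fitted curve, ranked by lower potency value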;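 also: potency is read from the fitted curve at half-maximal effect; cells exposed to compound for 40 hours at 37 °C before ATP read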). As to conditions: qHTS. In a few lines: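 Cytotoxicity was scored as loss of cellular ATP, measured by luciferase-based luminescence, in Jurkat clone E6-1 cells after 40 h compound treatment; tamoxifen and doxorubicin served as positive controls.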
Test [16] can be described thus: Cell Viability - N2a (AID 540; active = well fitted curve in the direction sought with a large enough effect; an effect the other way counts as inactive or inconclusive;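 also: cells exposed to compound for 40 h at 37 °C; plate controls were DMSO alone for no effect and tamoxifen control for full effect; nearly all actives have a fitted effect of over 45% in size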). As to conditions: N2a mouse neuroblastoma cell viability; activity change, negative = cytotoxicity: at 92.2 µM (top of the series). In a few lines: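 In this qHTS cytotoxicity screen, ATP-dependent luciferase luminescence reports viable N2a cells after a 40 hr compound exposure in complete culture medium. Potencies are AC50 values from standard Hill equation fits.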

A short description of test [17]: Cell Viability - LYMP1-003 - Assay at 24 hr (AID 963; active = well fitted curve in the direction sought with a large enough effect; an effect the other way counts as inactive or inconclusive;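 also: plate controls were DMSO only for no effect and tetraoctylammonium bromide positive control for full effect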). In a few lines:
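The lymphoblastoid line was treated with titrated compounds for 24 hours, and viable cell number estimated from luciferase-based ATP luminescence.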

For test [18], the target named is Peroxisome proliferator-activated receptor delta (Homo sapiens) (UniProt Q03181). Put plainly: qHTS assay for small molecule agonists of peroxisome proliferator-activated receptor delta signaling (AID 588534).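 Also: 0% = DMSO basal wells and 100% = positive control agonist at 10 µM.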 In a few lines:
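EC50 and efficacy values derive from Hill fits of a concentration series in a beta-lactamase reporter cell assay. Exposure is 18 hrs at 37 C, with CCF4 fluorescence as the readout.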

The nature of test [19]: qHTS assay for small molecule antagonists of peroxisome proliferator-activated receptor delta signaling (AID 588535; active = well fitted inhibition curve with a large enough effect in the signal ratio, with a control signal flat, not every such curve was filed as active; the % refers to the signal ratio;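 as to max response: cells co-treated with a PPAR-delta agonist as stimulator during compound exposure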). As to conditions: HEK293T PPARd-UAS-bla, beta-lactamase FRET ratio, 18 h; 460 nm channel. Put shortly:
(§1)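 Antagonist-mode qHTS using GeneBLAzer PPAR-delta-UAS-bla HEK293T cells; compound exposure 18 hrs at 37 C over a titration. Ratiometric CCF4 fluorescence at 460/530 nm; concentration-response points fitted to the Hill equation.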

Test [20] concerns the target Peroxisome proliferator-activated receptor delta (Homo sapiens) (UniProt Q03181). The test is described as above. Put shortly:
as §1

Structures are written as SMILES. Values joined by “and” are separate entries in the source; they are usually repeats but may differ in a detail not shown here. Equal entries are not always repeated. Inconclusive results are not listed. Active and inactive are the calls of the source. Unless noted, calls follow the shape of the full dose curve.

Sequence of Peroxisome proliferator-activated receptor delta (Homo sapiens) (Q03181 whole entry, looked up): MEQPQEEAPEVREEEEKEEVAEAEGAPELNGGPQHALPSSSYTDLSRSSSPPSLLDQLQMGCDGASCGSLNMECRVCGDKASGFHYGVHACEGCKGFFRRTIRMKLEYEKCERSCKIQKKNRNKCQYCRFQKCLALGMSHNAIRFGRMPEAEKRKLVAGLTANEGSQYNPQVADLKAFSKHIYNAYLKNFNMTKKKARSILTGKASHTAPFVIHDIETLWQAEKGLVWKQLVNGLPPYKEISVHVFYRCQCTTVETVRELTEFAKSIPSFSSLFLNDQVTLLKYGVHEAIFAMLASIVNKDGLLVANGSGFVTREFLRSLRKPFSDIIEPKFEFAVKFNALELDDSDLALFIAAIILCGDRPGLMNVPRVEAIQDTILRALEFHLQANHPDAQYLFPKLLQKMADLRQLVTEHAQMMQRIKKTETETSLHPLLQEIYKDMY
Sequence of Estrogen receptor (Homo sapiens) (P03372 whole entry, looked up): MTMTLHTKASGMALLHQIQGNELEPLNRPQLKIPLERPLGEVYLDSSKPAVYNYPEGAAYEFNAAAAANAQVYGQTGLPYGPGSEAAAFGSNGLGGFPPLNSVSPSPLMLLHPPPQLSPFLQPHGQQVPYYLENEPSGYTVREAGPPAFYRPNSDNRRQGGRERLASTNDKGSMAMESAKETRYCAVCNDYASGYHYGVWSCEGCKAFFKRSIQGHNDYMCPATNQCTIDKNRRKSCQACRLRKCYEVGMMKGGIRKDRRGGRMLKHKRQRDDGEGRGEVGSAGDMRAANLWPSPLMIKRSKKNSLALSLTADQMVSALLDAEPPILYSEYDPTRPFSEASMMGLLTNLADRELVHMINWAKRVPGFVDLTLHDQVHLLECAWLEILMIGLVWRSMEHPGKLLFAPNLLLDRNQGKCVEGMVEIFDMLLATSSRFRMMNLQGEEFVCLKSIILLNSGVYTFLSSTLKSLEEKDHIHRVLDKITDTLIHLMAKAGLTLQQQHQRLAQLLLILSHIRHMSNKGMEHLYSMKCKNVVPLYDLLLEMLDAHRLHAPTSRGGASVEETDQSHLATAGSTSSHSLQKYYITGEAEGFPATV
Sequence of Peroxisome proliferator-activated receptor gamma (Homo sapiens) (P37231 whole entry, looked up): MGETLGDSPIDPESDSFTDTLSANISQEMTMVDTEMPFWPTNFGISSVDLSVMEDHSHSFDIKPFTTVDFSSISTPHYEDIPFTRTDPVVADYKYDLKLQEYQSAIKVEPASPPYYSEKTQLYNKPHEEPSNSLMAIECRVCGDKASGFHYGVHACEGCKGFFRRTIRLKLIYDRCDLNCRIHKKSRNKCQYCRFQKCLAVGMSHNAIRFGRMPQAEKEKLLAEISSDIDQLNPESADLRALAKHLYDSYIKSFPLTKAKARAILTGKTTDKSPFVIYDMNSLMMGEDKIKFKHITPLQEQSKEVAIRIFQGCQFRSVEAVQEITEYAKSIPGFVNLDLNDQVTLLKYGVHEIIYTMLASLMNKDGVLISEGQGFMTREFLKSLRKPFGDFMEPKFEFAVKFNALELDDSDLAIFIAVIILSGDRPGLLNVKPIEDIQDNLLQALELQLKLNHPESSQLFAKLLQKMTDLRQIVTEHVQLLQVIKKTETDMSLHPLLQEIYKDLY
Sequence of Vitamin D3 receptor (Homo sapiens) (P11473 whole entry, looked up): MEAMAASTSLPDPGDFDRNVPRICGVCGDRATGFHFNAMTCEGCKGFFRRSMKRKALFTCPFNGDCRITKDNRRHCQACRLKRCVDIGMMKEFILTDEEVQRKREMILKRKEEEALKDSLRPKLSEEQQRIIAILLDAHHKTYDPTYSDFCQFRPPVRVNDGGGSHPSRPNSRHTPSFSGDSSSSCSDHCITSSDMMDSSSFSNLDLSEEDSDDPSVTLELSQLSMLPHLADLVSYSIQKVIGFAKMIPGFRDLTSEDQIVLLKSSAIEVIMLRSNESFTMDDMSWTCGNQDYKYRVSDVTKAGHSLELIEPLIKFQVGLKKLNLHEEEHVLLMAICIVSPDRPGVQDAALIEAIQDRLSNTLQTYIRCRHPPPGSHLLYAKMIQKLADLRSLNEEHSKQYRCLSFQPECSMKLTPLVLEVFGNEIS
Sequence of Bile acid receptor (Homo sapiens) (Q96RI1 whole entry, looked up): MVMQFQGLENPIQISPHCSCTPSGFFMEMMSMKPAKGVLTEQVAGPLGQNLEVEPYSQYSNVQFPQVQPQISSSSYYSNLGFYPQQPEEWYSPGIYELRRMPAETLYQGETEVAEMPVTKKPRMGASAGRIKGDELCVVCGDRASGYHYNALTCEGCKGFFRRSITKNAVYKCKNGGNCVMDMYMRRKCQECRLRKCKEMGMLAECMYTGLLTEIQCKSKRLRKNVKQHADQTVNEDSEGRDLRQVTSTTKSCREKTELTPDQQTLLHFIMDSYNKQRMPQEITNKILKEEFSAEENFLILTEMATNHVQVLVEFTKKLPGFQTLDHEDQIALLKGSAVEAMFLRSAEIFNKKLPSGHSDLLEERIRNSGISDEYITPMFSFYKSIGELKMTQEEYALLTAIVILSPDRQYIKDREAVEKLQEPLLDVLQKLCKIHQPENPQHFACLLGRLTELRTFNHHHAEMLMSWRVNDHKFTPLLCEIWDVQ
Sequence of Glucocorticoid receptor (Homo sapiens) (P04150 whole entry, looked up): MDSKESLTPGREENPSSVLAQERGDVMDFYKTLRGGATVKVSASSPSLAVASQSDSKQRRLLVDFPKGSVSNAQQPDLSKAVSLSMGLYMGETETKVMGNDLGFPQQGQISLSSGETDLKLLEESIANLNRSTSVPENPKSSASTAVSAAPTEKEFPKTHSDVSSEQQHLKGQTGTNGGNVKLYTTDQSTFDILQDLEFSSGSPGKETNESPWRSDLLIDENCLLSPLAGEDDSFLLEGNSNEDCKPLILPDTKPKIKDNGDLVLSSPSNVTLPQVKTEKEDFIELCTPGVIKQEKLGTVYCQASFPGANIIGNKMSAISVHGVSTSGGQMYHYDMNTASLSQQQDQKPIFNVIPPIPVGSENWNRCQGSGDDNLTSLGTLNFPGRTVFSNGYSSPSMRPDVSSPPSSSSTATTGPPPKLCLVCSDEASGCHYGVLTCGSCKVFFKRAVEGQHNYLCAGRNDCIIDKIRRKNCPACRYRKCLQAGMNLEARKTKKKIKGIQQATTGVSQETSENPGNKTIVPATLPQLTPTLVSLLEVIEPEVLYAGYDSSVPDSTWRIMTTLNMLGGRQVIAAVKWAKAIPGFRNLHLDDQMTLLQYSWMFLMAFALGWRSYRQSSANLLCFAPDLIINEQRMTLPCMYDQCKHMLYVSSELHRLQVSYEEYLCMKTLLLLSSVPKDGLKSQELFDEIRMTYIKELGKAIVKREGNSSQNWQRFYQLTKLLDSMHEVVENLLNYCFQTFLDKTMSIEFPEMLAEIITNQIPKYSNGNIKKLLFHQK

As to `[N-]=[N+]=[N-]`, the Potency entry in test [1], in test [2], in [3], in [4], in [6] and in test [7] was “inactive” in each case. In addition, in test [5], the activation is -7.88% (inactive).

As to `O=C(O)C(Br)Br`, the Potency entry in test [1], in [9], in [3], in test [4], in test [12] and in [14] was “inactive” in each case. Moreover, the call in test [8], in test [10] and in [13] was inactive. Moreover, the activation in [11] is -1.44% (inactive). Moreover, in test [6], the Potency was 2.98 µM (active).

Regarding `ClP(Cl)(Cl)(Cl)Cl`, in [15], the Potency was > 92 µM (inactive). The Potency result in [16], in test [1], in test [2], in test [3], in test [4] and in test [6] was “inactive” in each case. Besides, the Potency result in test [14] and in [7] was “inactive” each time. In addition, the call in test [17], in [10], in [18] and in test [13] was inactive. Further, the results for the activation in test [11] and in test [5] were -2.17% (inactive) and -4.5% (inactive), respectively.

With `CCCCC(CC)COC(=O)c1ccc(C(=O)OCC(CC)CCCC)c(C(=O)OCC(CC)CCCC)c1` (stereo not given), the Potency entry in [16], in test [1], in test [9] and in test [6] was “inactive” each time. Besides, the compound was called inactive in test [8], in test [17] and in test [18]. In test [5], the activation was -5.8% (inactive).

Regarding `O=[N+]([O-])c1ccccc1CCl`, the call in [8], in test [17], in test [10], in [18], in [20] and in test [13] was inactive. The Potency entry in [9], in test [2], in test [3], in [4], in [12] and in [14] was “inactive” throughout. In [7], the Potency entry was “inactive”. The activation in [11] was -1.64% (inactive); in [5], 1.82% (inactive). Besides, the max response in [19] is -16.6%.

Take `O=[N+]([O-])c1ccccc1O`: the Potency in test [15] is > 92 µM (inactive). For the same compound, the Potency result in test [16], in [1], in test [2], in [12], in test [14] and in test [7] was “inactive” throughout. Besides, in test [8], the call was inactive. In addition, in test [5], the activation is 0.494% (inactive).

Turning to `CCOS(C)(=O)=O`, the Potency in [15] is > 92 µM (inactive). Further, the Potency entry in test [16], in test [1], in [9], in [2], in [14] and in test [7] was “inactive” in each case. For the same compound, the outcome in test [17], in [10], in test [18], in test [20] and in test [13] was inactive. In addition, the activation in [11] was 1.7% (inactive). Further, in test [19], the max response was -10.7%.

With `BrC(Br)Br`, the Potency in [15] is > 92 µM (inactive). Besides, the Potency result in test [16], in [9], in test [2], in [14] and in [7] was “inactive” throughout. The compound was called inactive in [8], in test [10], in [18] and in [13]. Also, the activation was -2.73% (inactive) in test [11] and -1.59% (inactive) in test [5].

Consider `Cc1ccc(N)cc1N`, for which the Potency in test [15] is > 92 µM (inactive); in test [14] it was 23.7 µM (active); in test [7], 29.8 µM (active). Further, the Potency result in test [16], in [1], in test [9], in test [3], in test [4] and in [12] was “inactive” throughout. The outcome in test [8], in test [17], in test [10], in test [18], in test [20] and in [13] was inactive. For the same compound, the activation in [11] is 0.164% (inactive) and -1.15% (inactive); in test [5] it was -6.12% (inactive) and -1.93% (inactive). In addition, the max response in test [19] is 0.381% and -13.2%.
